Assay results reported in PubChem BioAssay.

Each molecule was assayed against Follistatin-related protein 3 (Homo sapiens) (UniProt O95633) (assay: FSTL3 binders on small-molecule microarrays, primary screen, biochemical, small-molecule microarray, 635 nm fluorescence (AID 1105;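 further: score merges emission near 667 nm and signal to noise per printed spot across three slides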)). Details: FSTL3 binding, higher = more signal.
Follistatin-related protein 3 (Homo sapiens), sequence (O95633 whole entry, looked up): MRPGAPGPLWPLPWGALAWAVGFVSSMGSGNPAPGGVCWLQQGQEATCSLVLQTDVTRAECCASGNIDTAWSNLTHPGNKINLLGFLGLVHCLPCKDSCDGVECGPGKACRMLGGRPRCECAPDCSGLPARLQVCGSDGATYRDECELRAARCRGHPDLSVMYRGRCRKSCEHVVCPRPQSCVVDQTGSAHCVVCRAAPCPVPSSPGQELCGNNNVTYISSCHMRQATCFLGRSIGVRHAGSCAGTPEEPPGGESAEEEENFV

Row | Structure (SMILES) | composite z-score
1 | O=C1C[C@@H](O)[C@@H](O)[C@@H]2[C@@H]3C(=O)N(c4ccc(F)cc4F)C(=O)[C@@H]3CC[C@H]12 | 0.638
2 | Cc1cc(C)c(-c2cc([C@H](C)ON=C[C@@H](C)[C@H](OCc3ccccc3)C(C)C)on2)c(C)c1 | -0.0283
3 | CCN1C(=O)[C@H]2[C@H]3[C@H](O)[C@H](O)CC(=NOCC=C(C)CCC=C(C)C)[C@@H]3CC[C@H]2C1=O | 0.972
4 | CC(CCC(=O)OC[C@H]1O[C@H](C#Cc2ccccc2)C=C[C@@H]1Oc1ccc(C)cc1)=NOC[C@@H](C)[C@H](OCc1ccccc1)C(C)C | -1.09
5 | CCOC(=O)CCN1C(=O)[C@H]2[C@H]3[C@H](O)[C@H](O)CC(=NO[C@@H]4O[C@H](CO)[C@@H](O)[C@H](O)[C@H]4O)[C@H]3CC[C@H]2C1=O | 0.231
6 | CC1(C)O[C@H]2OC([C@H](O)CON3C(=O)c4ccccc4C3=O)[C@H](O)[C@H]2O1 (stereo partly specified) | 0.205
7 | CC(CCN1CCc2nc(-c3ccccc3)c(-c3ccccc3)cc2C1)=NO[C@H](C)c1cn([C@H](CO)Cc2ccccc2)nn1 | 0.177
8 | CON=C(C)CCN1CCCc2nc(C)c(C)cc21 | 0.68
9 | CC(=O)OC[C@H]1O[C@@H](ON=C(C)CCC(=O)OC[C@H]2O[C@H](C#Cc3ccccc3)C=C[C@@H]2Oc2ccc(C)cc2)[C@H](OC(C)=O)[C@@H](OC(C)=O)[C@@H]1OC(C)=O | 0.786
10 | CCN1C(=O)[C@H]2[C@H]3[C@H](O)[C@H](O)CC(=NO[C@H](C)c4cn([C@H](CO)Cc5ccccc5)nn4)[C@@H]3CC[C@H]2C1=O | 1.05
11 | CC(=O)OC[C@H]1O[C@@H](ON=C(C)C)[C@H](OC(C)=O)[C@@H](OC(C)=O)[C@@H]1OC(C)=O | -1.57
12 | CC(C)CON=C1C[C@@H](O)[C@@H](O)[C@@H]2[C@@H]3C(=O)N(c4ccc(F)cc4F)C(=O)[C@@H]3CC[C@@H]12 | 0.598
13 | C=C(C)C(=O)OC[C@H]1CN2[C@@H](CC[C@@H](C)[C@@H]2c2ccc(Br)cc2)C(=O)O1 | -0.214
14 | CC(CCN1CCCc2nc(C)c(C)cc21)=NOC[C@@H](O)COCc1ccco1 | 1.6
15 | O=C1C=C[C@@H](O)[C@@H]2[C@@H]3C(=O)N(Cc4ccc5c(c4)OCO5)C(=O)[C@@H]3CC[C@@H]12 | 0.579
16 | CC(C)(C)N1C(=O)[C@H]2[C@H]3[C@H](O)[C@H](O)CC(=NOC[C@@H](O)COCc4ccco4)[C@@H]3CC[C@H]2C1=O | -0.248
17 | C=CC[C@@H]1C=CC(ON=C(C)C)[C@@H](CO)O1 (stereo partly specified) | -0.899
18 | CCC1=NOC(CCC2CC(OC(=O)NCc3cccc4c3OCO4)CC3(CCCC(COC(=O)NCCc4ccc(Cl)cc4)O3)O2)C1 (stereo unspecified) | 0.147

Row | Structure (SMILES) | composite z-score
19 | C#CCCCON=C1C[C@@H](O)[C@@H](O)[C@@H]2[C@@H]3C(=O)N(C4CCCCC4)C(=O)[C@@H]3CC[C@@H]12 | 0.556
20 | CC(=O)OC[C@H]1O[C@H](CC=NOC[C@@H](O)COCc2ccco2)C=C[C@@H]1OC(C)=O | 1.37
21 | CC(C)=NOC(C)CN1CCCc2nc(C)c(C)cc21 (stereo unspecified) | 1.16
22 | CCOC(=O)[C@H](Cc1ccccc1)NC(=O)CCC1CC(OC(=O)NCc2cccc3ccccc23)CC2(CCCC(COC(=O)NCC3CCCCC3)O2)O1 (stereo partly specified) | 0.872
23 | O=C1C[C@H](c2ccccc2)[C@H](c2ccc(Br)cc2)O1 | -0.093
24 | COC(=O)[C@H](C)NC(=O)CCC1CC(OC(=O)NCCc2ccc(F)cc2)CC2(CCCC(COC(=O)NCC3CCCCC3)O2)O1 (stereo partly specified) | 1.08
25 | CN1CCc2nc(-c3ccccc3)c(-c3ccccc3)cc2C1 | 0.359
26 | CC#CCOCCC=C1c2ccccc2[C@@H](OC)[C@@H]1C | 0.449
27 | C#CCCCON=C1C[C@@H](O)[C@@H](O)[C@@H]2[C@@H]3C(=O)N(C[C@@H]4CCCO4)C(=O)[C@@H]3CC[C@H]12 | 0.457
28 | O=C1[C@H]2[C@H]3[C@H](O)[C@H](O)CC(=NO[C@@H]4O[C@H](CO)[C@@H](O)[C@H](O)[C@H]4O)[C@H]3CC[C@H]2C(=O)N1c1ccc(F)cc1F | 0.0345
29 | CCCNC(=O)OC[C@H]1O[C@H](CCON=C2C[C@@H](O)[C@@H](O)[C@@H]3[C@@H]4C(=O)N(CC)C(=O)[C@@H]4CC[C@@H]23)C=C[C@@H]1Oc1ccc(OC)cc1 | 1.07
30 | CC(C)=CCCC(C)=CCON=C1C[C@@H](O)[C@@H](O)[C@@H]2[C@@H]3C(=O)N(c4cccc(Oc5ccccc5)c4)C(=O)[C@@H]3CC[C@H]12 | 0.751
31 | COc1ccc(OC[C@@H](CO)OC)cc1 | 0.475
32 | COc1ccc(OC[C@H]2CN3[C@@H](CC[C@@H](C)[C@@H]3c3ccc(Br)cc3)C(=O)O2)cc1 | 0.142
33 | Cc1ccc(S(=O)(=O)N[C@@H]2COC(=O)CC=C[C@@H](C)[C@H](NS(=O)(=O)c3ccc(C)cc3)COC(=O)[C@H](C)NC(=O)CC=C[C@H]2C)cc1 | 0.129
34 | CC(C)CON=C1C[C@@H](O)[C@@H](O)[C@@H]2[C@@H]3C(=O)N(C(C)(C)C)C(=O)[C@@H]3CC[C@@H]12 | 0.85
35 | CCOC(=O)CCN1C(=O)[C@H]2[C@H]3[C@H](O)[C@H](O)CC(=O)[C@@H]3CC[C@H]2C1=O | 1.15
36 | CCOC(=O)[C@H](CC(C)C)NC(=O)CCC1CC(OC(=O)NCc2ccc3c(c2)OCO3)CC2(CCCC(COC(=O)NCCC(C)C)O2)O1 (stereo partly specified) | 0.115
